From PubChem BioAssay (Tox21)
Results filed as inconclusive are left out. Activity calls are given as the source filed them. Calls follow the shape of the dose curve; as a rule, active = well fitted cell-killing curve with a large enough effect in the repeat runs; inconclusive = weak or mixed curves; inactive = flat fitted curve, though single readings scatter.

Experiment: qHTS RealTime-Glo MT Cell Viability Assay in HepG2 cells - 24 hour (AID 1224867); also: nearly all actives have a fitted effect of over 50% in size
Conditions: RealTime-Glo luminescence; series mostly up to 76.8 µM
Excerpt: U.S. Tox21 Program National Center for Advancing Translational Sciences [NCATS] NIH Chemical Genomics Center [NCGC] U.S. Environmental Protection Agency [EPA] National Institutes of Environmental Health Sciences [NIEHS] National Toxicology Program [NTP] U.S. Food and Drug Administration [FDA] Tox21 Assay Overview: Measure of cell viability is critical in the cell-base assay. Analysis of cell viability is necessary for the characterization of cell responses to cytotoxic drugs and environmental stress. A RealTime-Glo MT Cell Viability Assay to monitor cell viability in real time of continues cell culture during 40 hours of compound treatment was used to screen Tox21 10K library compounds in HepG2 cells. The RealTime-Glo MT Cell Viability Assay is a nonlytic, homogeneous, bioluminescent method to measure cell viability in real time using a simple, plate-based method. The assay involves adding NanoLuc luciferase and a cell-permeant prosubstrate to cells in culture. Viable cells reduce the proprietary prosubstrate to generate a substrate for NanoLuc luciferase. This substrate diffuses from cells into the surrounding culture medium, where it is rapidly used by the NanoLuc Enzyme to produce a luminescent signal. The signal correlates with the number of viable cells, making the assay well suited for cytotoxicity studies.
Tox21 Assay Protocol Summary: The mixture of HepG2 cell suspension and reagents were dispensed at 600cells/6 ul/well in 1536-well tissue culture treated black solid bottom plates using a Multidrop dispenser. After the assay plates were incubated at a 37 C/5% CO2 incubator for 5 hours, 23 nL of compounds dissolved in DMSO, positive and negative controls was transferred to the assay plate by a pintool work station. The plates were incubated at 37 C for 40 hours. The luminescence intensity were measured at 0h, 8h, 16h, 24h, 32h and 40h time points using ViewLux plate reader during compound treatment.
For `CC1=C(/C=C/C(C)=C/C=C/C(C)=C/C(=O)O)C(C)(C)CCC1`, the outcome was “inactive”.
With `NC(=O)OCC(COC(N)=O)c1ccccc1` the outcome was “inactive”.
In the case of `O=C1CCCCCN1`, the outcome is reported as “inactive”.
For `COC(=O)C1CCC(C(=O)OC)CC1` (stereo not given), the outcome was “inactive”.
In the case of `C[C@]12CC[C@@H]3c4ccc(O)cc4CC[C@H]3[C@@H]1CCC2=O`, the outcome is reported as “inactive”.
In the case of `Cc1cccc(Nc2cc(Cl)nc(SCC(=O)O)n2)c1C`, the outcome is reported as “inactive”.
With `Cc1cnc(NC(=O)C2=C(O)c3ccccc3S(=O)(=O)N2C)s1` the outcome was “inactive”.
In the case of `N[C@@H](Cc1c[nH]c2ccc(O)cc12)C(=O)O`, the outcome is reported as “inactive”.
With `C[C@]12C[C@H](O)[C@H]3[C@@H](CCC4=CC(=O)CC[C@@]43C)[C@@H]1CC[C@@H]2C(=O)CO` the outcome was “inactive”.
For `CC(=O)CCC(C)C`, the outcome was “inactive”.
With `CCN1CCCC1=O` the outcome was “inactive”.
With `O=c1c(-c2ccc(O)cc2)coc2cc(O)cc(O)c12` the outcome was “inactive”.
With `CN/C(=C\[N+](=O)[O-])NCCSCc1ccc(CN(C)C)o1` the outcome was “inactive”.
In the case of `NC(=O)N/N=C/c1ccc([N+](=O)[O-])o1`, the outcome is reported as “inactive”.
With `NC(=O)N1c2ccccc2C=Cc2ccccc21` the outcome was “inactive”.
With `Nc1ccc(N=Nc2ccccc2)c(N)n1` the outcome was “inactive”.
For `Nc1cccc(N)c1`, the outcome was “inactive”.
With `Cc1cccc(C)c1O` the outcome was “inactive”.
In the case of `COc1ccc(O)cc1`, the outcome is reported as “inactive”.
With `CCCCCCCCCCCCCC(=O)OC(C)C` the outcome was “inactive”.
For `CN(C)Cc1cc(CN(C)C)c(O)c(CN(C)C)c1`, the outcome was “inactive”.
With `COc1cc2c(c(OC)c1OC)-c1ccc(OC)c(=O)cc1[C@@H](NC(C)=O)CC2` the outcome was “inactive”.
With `Cn1cnc2c1c(=O)[nH]c(=O)n2C` the outcome was “inactive”.
For `CC(C)Cc1ccc(C(C)C(=O)O)cc1` (stereo not given), the outcome was “inactive”.
With `CCCCOC(=O)CCCCCCCCC(=O)OCCCC` the outcome was “inactive”.
In the case of `O=C(OCc1ccccc1)c1ccccc1`, the outcome is reported as “inactive”.
In the case of `O=C(O)CN(CC(=O)O)CC(=O)O`, the outcome is reported as “inactive”.
In the case of `CCCCOCCOCCOC(C)=O`, the outcome is reported as “inactive”.
In the case of `O=C1OC(c2ccc(O)cc2)(c2ccc(O)cc2)c2ccccc21`, the outcome is reported as “inactive”.
For `CC(=O)c1ccc(S(=O)(=O)NC(=O)NC2CCCCC2)cc1`, the outcome was “inactive”.
With `CC(C)(C)NCC(O)c1ccc(O)c(CO)c1` (stereo not given) the outcome was “inactive”.
In the case of `NC(=O)c1ccc([N+](=O)[O-])cc1Cl`, the outcome is reported as “inactive”.
With `CC1=NN(c2ccccc2)C(=O)C1` the outcome was “inactive”.
In the case of `CC(=O)Oc1ccccc1C(=O)O`, the outcome is reported as “inactive”.
With `CC(C)(C)CC(C)(C)c1ccc(O)c(-n2nc3ccccc3n2)c1` the outcome was “inactive”.
With `Cc1cccc2ccccc12` the outcome was “inactive”.
For `CO[C@H]1C=CO[C@@]2(C)Oc3c(C)c(O)c4c(O)c(c(/C=N/N5CCN(C)CC5)c(O)c4c3C2=O)NC(=O)/C(C)=C\C=C[C@H](C)[C@H](O)[C@@H](C)[C@@H](O)[C@@H](C)[C@H](OC(C)=O)[C@@H]1C`, the outcome was “inactive”.
For `NC(=O)NO`, the outcome was “inactive”.
For `CCN(CC)CCOC(=O)c1ccc(N)cc1`, the outcome was “inactive”.
With `C#C[C@]1(O)CC[C@H]2[C@@H]3CCc4cc(O)ccc4[C@H]3CC[C@@]21C` the outcome was “inactive”.
